For eight compounds, outcome and AC50 results are on record in PubChem BioAssay (EPA / NIEHS).

For orientation: AC50 means the concentration at which the activity in the assay is half-maximal.

Test [1] is described as follows: BSK_3C_VCAM1: BioMAP Diversity Plus: 3C Assay for Vascular cell adhesion molecule 1 (VCAM1) Biomarker Activity (AID 2282999; active means hit-call score of the fitted dose curve at least 0.9, where 1 is the maximum; inactive means score below 0.9). The following applies: BioMAP 3C HUVEC, VCAM1 ELISA, cytokine-stimulated; actives raise or lower the signal. In a few lines: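 Human umbilical vein endothelial cells (3C system), biomarker read by ELISA 24 h after dosing; bidirectional fit against DMSO baseline. Cytotoxicity tracked by SRB total-protein staining in parallel cultures at biomarker time.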

Test [2] is described as follows: BSK_4H_Eotaxin3: BioMAP Diversity Plus: 4H Assay for Eotaxin 3 Biomarker Activity (AID 2283000; active means hit-call score of the fitted dose curve at least 0.9, where 1 is the maximum; inactive means score below 0.9;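 on outcome: CCL26 protein level quantified by ELISA in parallel with SRB cytotoxicity check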). The following applies: primary human endothelial cells (HUVEC); actives raise or lower the signal. In a few lines: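 ELISA quantitation of CCL26 (Eotaxin-3) protein from chemically dosed human vascular endothelial cells at 24 h; increases and decreases both scored relative to DMSO-treated baseline.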

In test [3] the target is human Peroxisome Proliferator-activated Receptor alpha (PPARa), PPARA (gene 5465) (UniProt Q07869). The test can be described thus: ATG_PPARa_TRANS: Attagene TRANS-FACTORIAL HepG2 Assay for human Peroxisome Proliferator-activated Receptor alpha (PPARa) (AID 2283001). In a few lines: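 HepG2 cells transiently transfected with multiplexed GAL4-UAS reporters driven by exogenous chimeric NR-Gal4 proteins; reporter mRNA measured after 24 h dosing. Read-out by RT-PCR, 6-FAM labelling, HpaI digestion and capillary electrophoresis; gain of signal versus DMSO.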
human Peroxisome Proliferator-activated Receptor alpha (PPARa), PPARA (gene 5465), sequence (Q07869 whole entry, looked up, the tested form may be a part): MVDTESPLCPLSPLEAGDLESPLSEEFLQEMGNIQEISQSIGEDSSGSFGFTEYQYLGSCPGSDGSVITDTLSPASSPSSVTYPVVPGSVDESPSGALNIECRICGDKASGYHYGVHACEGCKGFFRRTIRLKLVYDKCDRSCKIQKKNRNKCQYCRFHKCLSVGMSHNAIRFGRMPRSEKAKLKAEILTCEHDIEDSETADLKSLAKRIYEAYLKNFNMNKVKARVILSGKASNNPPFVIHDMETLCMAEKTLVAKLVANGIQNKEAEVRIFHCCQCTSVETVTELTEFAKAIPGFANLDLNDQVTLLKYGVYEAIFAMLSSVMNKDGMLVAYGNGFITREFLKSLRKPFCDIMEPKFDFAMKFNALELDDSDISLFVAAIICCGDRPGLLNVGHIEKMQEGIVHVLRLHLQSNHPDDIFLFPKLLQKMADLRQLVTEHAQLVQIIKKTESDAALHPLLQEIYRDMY

Test [4] concerns the target human Peroxisome Proliferator-activated Receptor delta (PPARd), PPARD (gene 5467) (UniProt Q03181). In words: ATG_PPARd_TRANS: Attagene TRANS-FACTORIAL HepG2 Assay for human Peroxisome Proliferator-activated Receptor delta (PPARd) (AID 2283002). In a few lines: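 Fluorescence from capillary electrophoresis of labelled RT-PCR reporter fragments gives the signal; DMSO sets baseline. Cells: HepG2 transiently carrying GAL4-UAS reporter units plus chimeric nuclear receptor-Gal4 proteins, exposed to chemicals for 24 h.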

Read-out in test [5]: Intercellular Adhesion Molecule 1 (ICAM1), ICAM1 (gene 3383)
The test can be described thus: BSK_3C_ICAM1: BioMAP Diversity Plus: 3C Assay for Intercellular Adhesion Molecule 1 (ICAM1) Biomarker Activity (AID 2283003; active means hit-call score of the fitted dose curve at least 0.9, where 1 is the maximum; inactive means score below 0.9). The following applies: primary human endothelial cells (HUVEC); actives raise or lower the signal. The procedure, abridged: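 ICAM-1 levels measured by ELISA after HUVEC cultures in the 3C system had been dosed for 24 h. Gain or loss of signal relative to DMSO was fitted in both directions.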

The nature of test [6]: BSK_3C_Proliferation: Cell Proliferation Assessment in the BioMAP Diversity Plus: 3C Assay (AID 2283006; active means hit-call score of the fitted dose curve at least 0.9, where 1 is the maximum; inactive means score below 0.9;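 on AC50: potency may reflect either rise or fall in cell number versus DMSO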). The following applies: primary human endothelial cells (HUVEC). The procedure, abridged:
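Read-out is total protein by SRB absorbance at 560 nm, taken as a proxy for relative cell number. Primary human umbilical vein endothelium cultured below confluence was dosed for 48 h, TCA-fixed and SRB-stained; curves were fitted bidirectionally versus DMSO.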

Test [7] has as its target Peroxisome proliferator-activated receptor gamma (Homo sapiens) (UniProt P37231). The test can be described thus: ATG_PPARg_TRANS: Attagene TRANS-FACTORIAL HepG2 Assay for human Peroxisome Proliferator-activated Receptor-gamma (PPARg) (AID 2283007). In a few lines: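 Liver-derived HepG2 cells expressing an exogenous NR-Gal4 chimera alongside GAL4-UAS reporter genes; 24 h exposure. Fluorescence of reporter RT-PCR products, separated by capillary electrophoresis, gives mRNA induction relative to DMSO.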

In test [8] the target is Nuclear receptor subfamily 1 group I member 2 (Homo sapiens) (UniProt O75469). The test can be described thus: ATG_PXR_TRANS: Attagene TRANS-FACTORIAL HepG2 Assay for human Pregnane X Receptor (PXR) (AID 2283008). The procedure, abridged: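 Read-out is fluorescence of labelled reporter cDNA fragments separated by capillary electrophoresis after RT-PCR and HpaI digestion. Source: HepG2 cells carrying PXR-GAL4/UAS reporter constructs, treated 24 h; activity fitted upward relative to DMSO.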

In test [9] the target is human RAR-related Orphan Receptor gamma (RORg), RORC (gene 6097) (UniProt P51449). In words: ATG_RORg_TRANS: Attagene TRANS-FACTORIAL HepG2 Assay for human RAR-related Orphan Receptor gamma (RORg) (AID 2283011). In a few lines: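 Chimeric RORg-Gal4 transactivation in transfected HepG2; 24 h exposure; RT-PCR/capillary electrophoresis readout of reporter mRNA, DMSO baseline.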

Test [10] deals with Retinoic acid receptor RXR-alpha (Homo sapiens) (UniProt P19793). The test can be described thus: ATG_RXRa_TRANS: Attagene TRANS-FACTORIAL HepG2 Assay for human Retinoid X Receptor alpha (RXRa) (AID 2283012). The procedure, abridged: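 Transient transfection of human HepG2 with multiple GAL4-UAS reporter constructs; 24 h compound exposure; total RNA isolated, reverse-transcribed, PCR-amplified, 6-FAM labelled, HpaI-cut, resolved by capillary electrophoresis. Positive-direction fit versus DMSO.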
Retinoic acid receptor RXR-alpha (Homo sapiens), sequence (P19793 whole entry, looked up, the tested form may be a part): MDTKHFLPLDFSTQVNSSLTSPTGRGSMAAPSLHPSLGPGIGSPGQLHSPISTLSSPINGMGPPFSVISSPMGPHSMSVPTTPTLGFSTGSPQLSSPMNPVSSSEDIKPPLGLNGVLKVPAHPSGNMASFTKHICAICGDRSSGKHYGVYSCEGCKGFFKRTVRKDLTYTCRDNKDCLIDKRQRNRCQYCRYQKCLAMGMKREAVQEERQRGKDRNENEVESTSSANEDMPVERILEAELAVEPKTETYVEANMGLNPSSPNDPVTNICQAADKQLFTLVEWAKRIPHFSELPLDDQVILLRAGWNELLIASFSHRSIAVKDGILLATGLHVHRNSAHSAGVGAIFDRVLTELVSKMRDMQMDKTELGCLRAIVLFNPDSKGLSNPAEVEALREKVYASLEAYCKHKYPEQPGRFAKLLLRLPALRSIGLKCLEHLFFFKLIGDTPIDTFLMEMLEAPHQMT

Test [11] has as its target human Retinoid X Receptor beta (RXRb), RXRB (gene 6257) (UniProt P28702). In words: ATG_RXRb_TRANS: Attagene TRANS-FACTORIAL HepG2 Assay for human Retinoid X Receptor beta (RXRb) (AID 2283013). The procedure, abridged: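 Transfect HepG2 with GAL4-UAS multi-reporter constructs (chimeric NR-Gal4, TRANS format); dose compound 24 h; isolate RNA, RT-PCR, FAM primer extension, HpaI digest; quantify by capillary electrophoresis; positive direction vs DMSO.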

Read-out in test [12]: E-selectin (Homo sapiens) (UniProt P16581)
In words: BSK_3C_Eselectin: BioMAP Diversity Plus: 3C Assay for Eselectin Biomarker Activity (AID 2283015; active means hit-call score of the fitted dose curve at least 0.9, where 1 is the maximum; inactive means score below 0.9;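 on outcome: cell surface E-selectin protein quantified by ELISA 24 h after dosing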). The following applies: primary human endothelial cells (HUVEC); actives raise or lower the signal. The procedure, abridged: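 Endpoint derived by bidirectional fitting against DMSO vehicle; signal is ELISA-detected E-selectin from primary HUVEC at 24 h post-dosing, with parallel SRB staining (0.1% SRB, 560 nm) flagging cytotoxicity.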

Read-out in test [13]: Monocyte Chemoattractant Protein-1 (MCP1), CCL2 (gene 6347)
In words: BSK_3C_MCP1: BioMAP Diversity Plus: 3C Assay for Monocyte Chemoattractant Protein-1 (MCP1) Biomarker Activity (AID 2283017; active means hit-call score of the fitted dose curve at least 0.9, where 1 is the maximum; inactive means score below 0.9). The following applies: primary human endothelial cells (HUVEC); actives raise or lower the signal. In a few lines:
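Using human vascular primary endothelium, researchers measured MCP-1 by ELISA 24 h after treatment, with DMSO serving as negative control for bidirectional fitting.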

Read-out in test [14]: Monocyte Chemoattractant Protein-1 (MCP1), CCL2 (gene 6347)
The test can be described thus: BSK_4H_MCP1: BioMAP Diversity Plus: 4H Assay for Monocyte Chemoattractant Protein-1 (MCP1) Biomarker Activity (AID 2283018; active means hit-call score of the fitted dose curve at least 0.9, where 1 is the maximum; inactive means score below 0.9). The following applies: primary human endothelial cells (HUVEC); actives raise or lower the signal. In a few lines:
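ELISA read-out of MCP-1 from human vascular endothelial primary cells taken at 24 hours after compound exposure. Activity was fitted in both directions relative to DMSO, which served as negative control.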

Test [15] concerns the target human Retinoic Acid Receptor beta (RARb), RARB (gene 5915) (UniProt P10826). In words: ATG_RARb_TRANS: Attagene TRANS-FACTORIAL HepG2 Assay for human Retinoic Acid Receptor beta (AID 2283004). The procedure, abridged: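 Fluorescent capillary-electrophoresis detection of GAL4-UAS reporter mRNA defines the endpoint, with induction over DMSO-treated wells scored as activity. Transiently transfected human hepatoma HepG2 cells expressing exogenous NR–Gal4 proteins are exposed to test chemicals for 24 h.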

Test [16] concerns the target Retinoic acid receptor alpha (Homo sapiens) (UniProt P10276). In words: ATG_RARa_TRANS: Attagene TRANS-FACTORIAL HepG2 Assay for human Retinoic Acid Receptor alpha (RARa) (AID 2283005).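 On AC50: potency for increased reporter signal meaning RARa activation over DMSO.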 In a few lines:
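HepG2 transiently transfected with multiplex GAL4-UAS reporter units including a human RARa–GAL4 chimera; 24 h compound exposure. Reporter mRNA quantified by RT-PCR, 6-FAM labeling and capillary electrophoresis; gain of signal versus DMSO.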

For test [17], the target named is human Retinoic Acid Receptor gamma (RARg), RARG (gene 5916) (UniProt P13631). In words: ATG_RARg_TRANS: Attagene TRANS-FACTORIAL HepG2 Assay for human Retinoic Acid Receptor gamma (RARg) (AID 2283009). In a few lines:
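Transient transfection of HepG2 with multi-reporter constructs, then 24 h chemical treatment. Total RNA isolated, reverse-transcribed, PCR-amplified, fluorescently labelled and resolved by capillary electrophoresis; activity scored as mRNA induction versus DMSO.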

For test [18], the target named is human Thyroid Receptor alpha (THRa1), THRA (gene 7067) (UniProt P10827). In words: ATG_THRa1_TRANS: Attagene TRANS-FACTORIAL HepG2 Assay for human Thyroid Receptor alpha (THRa1) (AID 2283014). The procedure, abridged:
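Measured here is mRNA from a GAL4-UAS reporter in transfected HepG2 cells carrying a Gal4-fused receptor, 24 h post-dose. DMSO served as negative control and baseline.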

Read-out in test [19]: Interleukin-1 alpha (IL1a), IL1A (gene 3552)
In words: BSK_BE3C_IL1a: BioMAP Diversity Plus: BE3C Assay for Interleukin-1 alpha (IL1a) Biomarker Activity (AID 2283016; active means hit-call score of the fitted dose curve at least 0.9, where 1 is the maximum; inactive means score below 0.9). The following applies: primary human bronchial epithelial cells; actives raise or lower the signal. In a few lines: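 BE3C primary human bronchial epithelium; cpd 24 h; IL-1a by ELISA; bidirectional fit vs DMSO; parallel SRB (0.1% SRB, 10% TCA fix, 560 nm) for cytotoxicity.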

Test [20] concerns the target human RAR-related Orphan Receptor beta (RORb), RORB (gene 6096) (UniProt Q92753). The test can be described thus: ATG_RORb_TRANS: Attagene TRANS-FACTORIAL HepG2 Assay for human RAR-related Orphan Receptor beta (RORb) (AID 2283010). The procedure, abridged:
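Readout is reporter-gene mRNA induction, detected as fluorescence after RT-PCR and capillary electrophoresis, fitted for gain of signal against DMSO controls. Transiently transfected HepG2 liver cells carrying GAL4-UAS reporter constructs were treated for 24 hours.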

Inconclusive results are not listed. Active and inactive are the calls of the source. How the source made its calls, unless noted: active means hit-call score of the fitted dose curve at least 0.9, where 1 is the maximum; inconclusive means response in the unintended direction; inactive means score below 0.9.

human Retinoic Acid Receptor gamma (RARg), RARG (gene 5916), sequence (P13631 whole entry, looked up): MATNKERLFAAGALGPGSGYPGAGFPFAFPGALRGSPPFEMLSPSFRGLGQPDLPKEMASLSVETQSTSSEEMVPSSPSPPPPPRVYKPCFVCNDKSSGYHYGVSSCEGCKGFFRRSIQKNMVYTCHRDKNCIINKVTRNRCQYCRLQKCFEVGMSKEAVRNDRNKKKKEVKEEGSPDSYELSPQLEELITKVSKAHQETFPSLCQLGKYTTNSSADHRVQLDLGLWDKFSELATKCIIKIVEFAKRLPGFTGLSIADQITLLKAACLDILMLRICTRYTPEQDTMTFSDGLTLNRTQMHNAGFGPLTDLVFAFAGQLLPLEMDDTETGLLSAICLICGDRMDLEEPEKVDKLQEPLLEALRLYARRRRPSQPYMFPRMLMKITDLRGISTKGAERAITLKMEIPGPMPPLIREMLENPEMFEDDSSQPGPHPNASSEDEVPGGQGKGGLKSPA
Retinoic acid receptor alpha (Homo sapiens), sequence (P10276 whole entry, looked up, the tested form may be a part): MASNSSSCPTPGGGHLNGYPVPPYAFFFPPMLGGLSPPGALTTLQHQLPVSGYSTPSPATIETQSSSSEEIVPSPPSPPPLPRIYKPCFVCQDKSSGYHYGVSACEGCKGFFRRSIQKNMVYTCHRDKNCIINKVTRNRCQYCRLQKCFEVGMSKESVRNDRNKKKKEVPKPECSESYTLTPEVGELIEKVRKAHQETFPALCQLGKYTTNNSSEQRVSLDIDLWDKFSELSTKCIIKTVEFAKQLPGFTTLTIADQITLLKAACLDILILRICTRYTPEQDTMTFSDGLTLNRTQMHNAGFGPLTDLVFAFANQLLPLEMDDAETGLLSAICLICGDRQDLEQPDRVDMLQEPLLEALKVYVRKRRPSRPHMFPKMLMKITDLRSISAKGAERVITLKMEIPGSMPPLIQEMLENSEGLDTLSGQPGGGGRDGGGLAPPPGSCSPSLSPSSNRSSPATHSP
E-selectin (Homo sapiens), sequence (P16581 whole entry, looked up): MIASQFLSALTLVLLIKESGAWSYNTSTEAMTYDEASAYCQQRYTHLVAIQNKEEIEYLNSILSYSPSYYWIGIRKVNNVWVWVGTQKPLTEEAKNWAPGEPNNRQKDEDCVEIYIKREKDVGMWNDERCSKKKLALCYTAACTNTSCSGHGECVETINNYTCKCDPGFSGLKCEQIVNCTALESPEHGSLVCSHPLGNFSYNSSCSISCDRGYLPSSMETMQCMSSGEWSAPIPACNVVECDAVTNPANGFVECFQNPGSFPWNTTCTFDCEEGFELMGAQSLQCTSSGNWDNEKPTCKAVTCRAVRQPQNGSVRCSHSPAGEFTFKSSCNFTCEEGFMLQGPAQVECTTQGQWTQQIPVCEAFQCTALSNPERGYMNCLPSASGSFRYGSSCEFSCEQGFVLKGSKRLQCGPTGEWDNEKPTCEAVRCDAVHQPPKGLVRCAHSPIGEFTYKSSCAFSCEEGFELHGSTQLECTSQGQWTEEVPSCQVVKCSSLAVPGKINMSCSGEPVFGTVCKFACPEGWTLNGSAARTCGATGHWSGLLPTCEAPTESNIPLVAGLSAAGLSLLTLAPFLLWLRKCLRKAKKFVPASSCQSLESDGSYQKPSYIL
human Retinoid X Receptor beta (RXRb), RXRB (gene 6257), sequence (P28702 whole entry, looked up, the tested form may be a part): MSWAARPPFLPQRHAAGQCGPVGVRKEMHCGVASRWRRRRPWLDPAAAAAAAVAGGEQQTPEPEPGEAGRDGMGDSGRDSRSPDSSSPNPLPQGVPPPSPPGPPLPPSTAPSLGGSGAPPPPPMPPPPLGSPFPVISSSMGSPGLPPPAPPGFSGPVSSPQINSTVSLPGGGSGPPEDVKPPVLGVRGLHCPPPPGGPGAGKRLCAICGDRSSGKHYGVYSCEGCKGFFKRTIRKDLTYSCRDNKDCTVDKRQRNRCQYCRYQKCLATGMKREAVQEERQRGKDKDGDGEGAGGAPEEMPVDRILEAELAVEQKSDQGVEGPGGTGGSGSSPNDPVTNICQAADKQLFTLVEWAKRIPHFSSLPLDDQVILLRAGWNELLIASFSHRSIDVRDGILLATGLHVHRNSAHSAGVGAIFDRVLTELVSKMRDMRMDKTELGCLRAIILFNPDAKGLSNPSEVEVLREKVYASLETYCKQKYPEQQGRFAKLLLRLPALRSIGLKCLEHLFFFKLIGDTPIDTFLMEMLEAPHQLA
human RAR-related Orphan Receptor beta (RORb), RORB (gene 6096), sequence (Q92753 whole entry, looked up, the tested form may be a part): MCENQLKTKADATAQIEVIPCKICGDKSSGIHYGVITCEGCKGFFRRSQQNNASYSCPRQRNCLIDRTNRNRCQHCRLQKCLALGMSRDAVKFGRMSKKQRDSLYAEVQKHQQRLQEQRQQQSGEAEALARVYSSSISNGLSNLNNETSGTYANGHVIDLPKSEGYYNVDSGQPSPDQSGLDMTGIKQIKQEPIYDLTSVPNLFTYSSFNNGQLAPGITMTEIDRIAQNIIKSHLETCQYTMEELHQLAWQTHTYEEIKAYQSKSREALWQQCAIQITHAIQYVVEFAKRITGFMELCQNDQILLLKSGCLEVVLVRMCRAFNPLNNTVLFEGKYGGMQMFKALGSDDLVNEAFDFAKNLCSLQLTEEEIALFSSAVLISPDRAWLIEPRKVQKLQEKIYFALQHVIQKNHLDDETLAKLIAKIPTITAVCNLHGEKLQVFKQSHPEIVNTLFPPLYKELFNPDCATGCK
Peroxisome proliferator-activated receptor gamma (Homo sapiens), sequence (P37231 whole entry, looked up, the tested form may be a part): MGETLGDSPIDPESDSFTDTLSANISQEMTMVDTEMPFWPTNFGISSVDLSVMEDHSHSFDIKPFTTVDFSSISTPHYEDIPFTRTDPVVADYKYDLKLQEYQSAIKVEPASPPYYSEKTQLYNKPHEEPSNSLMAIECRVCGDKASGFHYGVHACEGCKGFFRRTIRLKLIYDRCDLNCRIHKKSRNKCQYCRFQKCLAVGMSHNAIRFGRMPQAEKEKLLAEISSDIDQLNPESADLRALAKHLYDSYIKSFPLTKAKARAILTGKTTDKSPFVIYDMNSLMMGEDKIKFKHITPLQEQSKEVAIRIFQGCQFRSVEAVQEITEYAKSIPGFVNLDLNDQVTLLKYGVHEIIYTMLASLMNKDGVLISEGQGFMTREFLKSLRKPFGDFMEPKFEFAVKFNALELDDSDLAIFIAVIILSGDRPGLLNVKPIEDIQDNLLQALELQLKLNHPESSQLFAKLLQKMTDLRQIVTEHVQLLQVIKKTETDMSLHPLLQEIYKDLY
human Thyroid Receptor alpha (THRa1), THRA (gene 7067), sequence (P10827 whole entry, looked up, the tested form may be a part): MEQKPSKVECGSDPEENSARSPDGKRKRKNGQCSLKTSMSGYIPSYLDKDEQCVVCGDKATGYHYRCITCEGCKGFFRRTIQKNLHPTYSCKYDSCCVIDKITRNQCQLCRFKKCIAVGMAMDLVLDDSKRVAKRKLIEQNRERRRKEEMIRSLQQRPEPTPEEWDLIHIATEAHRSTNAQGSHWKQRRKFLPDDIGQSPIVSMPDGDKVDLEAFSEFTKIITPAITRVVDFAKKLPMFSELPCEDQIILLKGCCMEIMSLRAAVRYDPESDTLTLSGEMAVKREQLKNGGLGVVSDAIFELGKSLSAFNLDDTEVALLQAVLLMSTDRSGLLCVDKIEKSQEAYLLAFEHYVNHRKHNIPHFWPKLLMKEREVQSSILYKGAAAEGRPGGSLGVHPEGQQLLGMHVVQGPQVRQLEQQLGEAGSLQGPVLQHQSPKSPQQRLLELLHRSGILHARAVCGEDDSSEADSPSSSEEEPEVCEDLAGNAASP
human Retinoic Acid Receptor beta (RARb), RARB (gene 5915), sequence (P10826 whole entry, looked up, the tested form may be a part): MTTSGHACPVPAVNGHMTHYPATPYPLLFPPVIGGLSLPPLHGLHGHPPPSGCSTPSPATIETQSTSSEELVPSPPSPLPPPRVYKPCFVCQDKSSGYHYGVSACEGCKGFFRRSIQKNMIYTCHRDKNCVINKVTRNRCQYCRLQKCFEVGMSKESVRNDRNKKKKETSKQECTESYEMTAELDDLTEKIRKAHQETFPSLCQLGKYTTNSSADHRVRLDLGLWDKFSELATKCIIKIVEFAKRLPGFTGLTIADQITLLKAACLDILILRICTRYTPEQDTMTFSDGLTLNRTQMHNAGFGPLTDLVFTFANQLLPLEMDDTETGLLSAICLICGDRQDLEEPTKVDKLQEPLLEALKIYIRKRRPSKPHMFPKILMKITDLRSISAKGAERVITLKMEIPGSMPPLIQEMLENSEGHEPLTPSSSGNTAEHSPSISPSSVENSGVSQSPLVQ

Regarding `CC(C)N1C(=O)c2ccccc2NS1(=O)=O`, the result in test [1], in [2], in test [3], in test [4], in test [5] and in [6] was inactive. In addition, the result in [7], in test [8], in test [9], in test [10], in [11] and in test [12] was inactive. Further, the outcome in test [13] and in test [14] was inactive.

Regarding `COc1cc(Cl)c(OC)cc1Cl`, the outcome in [1], in [2], in [3], in test [5], in [15] and in test [16] was inactive. For the same compound, the result in test [6], in test [7], in test [8], in test [17], in [10] and in test [11] was inactive. Also, the result in test [18], in test [12], in test [19], in test [13] and in test [14] was inactive.

For `CCOc1cc(C(C)(C)C)ccc1C1COC(c2c(F)cccc2F)=N1` (stereo unspecified), the AC50 was 28 µM (active) in test [1]; 29 µM (active) in [2]; 3.63 µM (active) in test [16]; 14.4 µM (active) in [6]; 18.9 µM (active) in test [12]; 27.6 µM (active) in test [13]. Further, the AC50 in test [14] is 18.5 µM (active). Also, the compound was called inactive in [3], in test [5], in test [15], in test [7], in [8] and in test [17]. Further, the call in test [9], in test [10] and in test [11] was inactive.

Turning to `CCOc1nc(C(Cl)(Cl)Cl)ns1`, the outcome in test [1], in test [2], in test [3], in test [5], in [15] and in [16] was inactive. Further, the result in [6], in test [7], in test [8], in test [17], in [20] and in test [9] was inactive. In addition, the compound was called inactive in [10], in [11], in test [18], in test [12], in test [13] and in [14].

On to `CCOP(=O)(OCC)Oc1nc(Cl)c(Cl)cc1Cl`, for which the outcome in test [1], in test [4], in test [5], in test [8], in test [9] and in test [10] was inactive. Further, the compound was classed as inactive in test [11], in test [12], in test [13] and in test [14]. Moreover, the concentration at half-maximal activity (AC50) was 30.5 µM (active) in test [2], 8.46 µM (active) in [6] and 30.8 µM (active) in test [7].

`CC(C)N1C(=O)N(c2ccccc2)CSC1=NC(C)(C)C`: the AC50 in test [1] is 32 µM (active); in [2], 31.2 µM (active); in [6] it was 16.4 µM (active); in test [12] it was 16 µM (active); in test [13], 31.3 µM (active); in [14] it was 30.4 µM (active). For the same compound, the compound was called inactive in test [4], in test [5], in test [7], in test [8], in [20] and in test [9]. For the same compound, the outcome in test [10] and in [18] was inactive.

For the compound `CCCCC(O)(Cn1cncn1)c1ccc(Cl)cc1Cl` (stereo unspecified), the outcome in test [1], in [2], in test [4], in test [5], in [7] and in test [8] was inactive. In addition, the compound was classed as inactive in test [9], in test [10], in [12], in test [19], in test [13] and in test [14]. Besides, in test [6], the concentration at half-maximal activity (AC50) was 26.2 µM (active).

For `CCOP(=S)(OCC)Oc1nc(Cl)n(C(C)C)n1`, the result in [1], in [2], in test [5], in test [15], in [16] and in test [6] was inactive. Besides, the call in test [7], in test [20], in [9], in test [11], in test [18] and in test [12] was inactive. For the same compound, the outcome in test [19], in test [13] and in [14] was inactive. In [8], the AC50 is 2.39 µM (active).
